Assay [1] in a line: qHTS Assay for Lipid Storage Modulators (AID 1519; calls by dose curve; for activity change, negative = inhibition: % is set by controls: 0 for no effect and ±100 for the full control effect). As to conditions: Drosophila S3 cells, BODIPY lipid droplet/cell ratio, laser cytometry, cells loaded with oleic acid. The method, boiled down:
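Cells seeded at 5,000 per well were treated with compounds over a concentration series and loaded with oleic acid (400 uM, as added). Lipid droplet fluorescence (488 nm excitation, 500-530 nm channel) was read by laser-scanning cytometry and normalized to 20 uM Triacsin C.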
In general terms: qHTS replaces the single test concentration by a dilution series.

Assay [2] concerns the target DNA repair nuclease/redox regulator APEX1 (Homo sapiens) (UniProt P27695). In words: qHTS Validation Assay for Inhibitors of the Human Apurinic/apyrimidinic Endonuclease 1 (APE1) (AID 1705;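 note: TAMRA fluorescence gain over two minutes as APE1 cuts a quenched THF abasic duplex; % is set by controls: 0 for no effect and ±100 for the full control effect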). The gist of the method:
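Endonuclease activity of human APE1 is followed as dequenching when the enzyme incises a tetrahydrofuran abasic site in a short duplex labelled 5'-TAMRA/3'-BHQ-2 (50 nM final), after 15 min enzyme–compound preincubation at room temperature.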

The nature of assay [3]: Counterscreen for APE1 Inhibitors: Fluorescent Dye Displacement Validation Assay (AID 1707).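 Note: plate controls were ThO with dsDNA and no compound for no effect and ThO without dsDNA for full effect.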 The method, boiled down: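 Loss of Thiazole Orange fluorescence marks promiscuous DNA binders. The dye (250 nM) is mixed with 50 nM abasic-site dsDNA in pH7.5 Tris buffer containing MgCl2, then compounds are added and emission is read once.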
(The purpose of a counterscreen is to sort out artefacts and off-target activity.)

Assay [4] can be described thus: qHTS for differential inhibitors of proliferation of Plasmodium falciparum line 7G8 (AID 1815).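 For activity change, negative = inhibition: plate controls were vehicle wells for no effect and reference inhibitor wells for full effect.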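 Note: parasite growth measured after three days of incubation.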 Note: potency is the fitted concentration of half-maximal effect.
Assay [5] can be described thus: qHTS for differential inhibitors of proliferation of Plasmodium falciparum line GB4 (AID 1816).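 For activity change, negative = inhibition: 0% = vehicle DMSO and -100% = reference inhibitor.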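 Note: parasite growth measured after 72 h incubation.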 Note: potency is the fitted concentration of half-maximal effect. As to conditions: Potency: Plasmodium falciparum GB4 proliferation inhibition.
Assay [6] in a line: qHTS for differential inhibitors of proliferation of Plasmodium falciparum line D10 (AID 1877).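 For activity change, negative = inhibition: plate controls were vehicle wells for no effect and reference inhibitor wells for full effect.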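 Note: parasites grown with compound for 72 h before DNA staining.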 Note: potency is the fitted concentration of half-maximal effect.
Assay [7] concerns the target Endonuclease 4 (Escherichia coli (strain K12)) (UniProt P0A6C1). Put plainly: Counterscreen for APE1 Inhibitors: qHTS Validation Assay for Inhibitors of Endonuclease IV (AID 1708). Note: % is set by controls: 0 for no effect and ±100 for the full control effect. The gist of the method: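 Incision of a double-stranded 50 nM TAMRA/BHQ-2 abasic substrate was followed kinetically (525/598 nm, reads every 60 s) after 15 min enzyme–compound preincubation with 2 nM EndoIV in pH 7.5 Tris buffer with MgCl2, DTT and Tween-20; concentration-response format.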

The nature of assay [8]: qHTS for differential inhibitors of proliferation of Plasmodium falciparum line 3D7 (AID 1876). Note: potency is the fitted concentration of half-maximal effect.
Assay [9] has as its target alpha-glucosidase (Oryza sativa, rice) (UniProt Q653V4). In words: Counterscreen for Glucocerebrosidase Inhibitors: qHTS Assay for Rice alpha-Glucosidase at pH 5.0 (AID 997).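 Note: 0% = full activity with enzyme and -100% = basal without enzyme.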 The gist of the method: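 Endpoint fluorogenic assay at pH 5.0: compounds (0.7 nM to 77 uM) titrated against 4 nM rice enzyme and 400 uM 4-MU-alpha-glucoside for 20 min at room temperature; NaOH/glycine stop, read ex 365/em 440 nm, Hill-fitted AC50.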

Where [10] appears, read: measured here: cell count channel max response.
[11] abbreviates: measured here: lipid channel max response.

Experimental findings from PubChem BioAssay (NCATS) are described below.

Molecules are shown by their SMILES. Several values for one entry are separate records, joined by “and”; a condition that tells them apart may be missing. Equal values may be shown once. Results filed as inconclusive are left out. Activity calls are given as the source filed them. Unless noted, calls come from the whole dose curve; as a rule, active = well fitted curve in the direction sought with a large enough effect; inconclusive = small, poorly fitted or top-dose-only effect, or another doubt; inactive = no such curve, though single readings can be large; an effect the other way counts as inactive or inconclusive.

DNA repair nuclease/redox regulator APEX1 (Homo sapiens), sequence (P27695 whole entry, looked up): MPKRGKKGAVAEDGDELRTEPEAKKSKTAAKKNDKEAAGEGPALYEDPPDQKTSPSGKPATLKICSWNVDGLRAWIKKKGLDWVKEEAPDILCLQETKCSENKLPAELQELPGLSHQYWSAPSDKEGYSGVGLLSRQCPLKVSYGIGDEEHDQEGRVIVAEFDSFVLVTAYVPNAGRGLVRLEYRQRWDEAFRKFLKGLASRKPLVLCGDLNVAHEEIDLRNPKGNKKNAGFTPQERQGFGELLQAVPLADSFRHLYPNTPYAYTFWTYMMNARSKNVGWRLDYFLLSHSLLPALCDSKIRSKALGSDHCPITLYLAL

For the compound `Nc1cc(-c2ccncc2)c[nH]c1=O`, in assay [1] (at 25.7 µM (top of the series)), the activity change, negative = inhibition is 3.03% (inactive). Also, the max response in assay [1] (setting [10]) came to 5.25%; in assay [1] (setting [11]) it was 9.64%.
Consider `CCCCCCCCCCCCCCCC(=O)OC(CC(=O)O)C[N+](C)(C)C` (stereo not given), for which the activity change, negative = inhibition in [1] (at 57.5 µM (top of the series)) was -1.01% (inactive). Also, the max response in assay [1] (setting [10]) was found to be 29%; in assay [1] (setting [11]), 25.7%. Moreover, the Potency entry in assay [2], in [3], in assay [4], in assay [5] and in assay [6] was “inactive” in each case.
In the case of `COc1cc(NC(C)CCCN)c2ncccc2c1` (stereo not given), the activity change, negative = inhibition in assay [1] (at 57.5 µM (top of the series)) is 7.1% (inactive). Also, the max response in assay [1] (setting [10]) stood at 14.8%; in [1] (setting [11]), 28.1%.
For the compound `CCCCCCCCCCCCCCCC(=O)NCC(COP(=O)([O-])OCC[N+](C)(C)C)OCC` (stereo not given), the activity change, negative = inhibition in assay [1] (at 57.5 µM (top of the series)) was -0.558% (inactive). Besides, the max response in assay [1] (setting [10]) was -22.8%; in assay [1] (setting [11]) it was -25%. For the same compound, the Potency entry in assay [2], in assay [7], in assay [4], in assay [8] and in assay [6] was “inactive” each time.
As to `N=C(N)N`, in assay [1] (at 57.5 µM (top of the series)), the activity change, negative = inhibition was 4.02% (inactive). Also, the max response worked out at 15.8% in assay [1] (setting [10]) and 23.8% in assay [1] (setting [11]).
With `O=S(=O)(c1cccc2c(I)cccc12)N1CCCNCC1`, the compound was classed as inactive in assay [9]. In addition, the activity change, negative = inhibition in assay [1] (at 57.5 µM (top of the series)) is 1.19% (inactive). The max response was -8.25% in [1] (setting [10]) and -5.07% in assay [1] (setting [11]). Also, the Potency entry in [2], in [3], in [7], in [4], in assay [8] and in assay [6] was “inactive” throughout.
Take `CCCSc1ccc2nc(NC(=O)OC)[nH]c2c1`: the activity change, negative = inhibition was -1.88% (inactive) in [1] (at 25.7 µM (top of the series)) and 9.19% (inactive) in assay [1] (at 57.5 µM (top of the series)). Besides, the max response in assay [1] (setting [10]) is -8.08% and -12.8%; in assay [1] (setting [11]) it was -10.3% and -11.2%.
Take `O=C(/C=C/c1ccc(O)c(O)c1)OCCc1ccccc1`: in [1] (at 57.5 µM (top of the series)), the activity change, negative = inhibition is -2.35% (inactive) and -20.7% (inactive). Further, the max response in assay [1] (setting [10]) was -15.3% and -76.7%; in assay [1] (setting [11]) it was -17.2% and -81.3%. Moreover, the Potency entry in assay [2] and in assay [7] was “inactive” throughout. In addition, the Potency is 6.31 µM (active) in assay [4], 5.01 µM (active) in [5], 10 µM (active) in [8] and 12.6 µM (active) in assay [6].
`Nc1nc(Cl)nc2c1ncn2[C@@H]1O[C@H](CO)[C@@H](O)[C@H]1O`: the activity change, negative = inhibition in assay [1] (at 57.5 µM (top of the series)) was 5.13% (inactive). Further, the max response in assay [1] (setting [10]) was found to be 7.07%; in assay [1] (setting [11]), 14%.
For `O=C(O)CCCC[C@@H]1CCSS1`, the activity change, negative = inhibition in assay [1] (at 57.5 µM (top of the series)) was -3.03% (inactive). For the same compound, the max response was -26.8% in [1] (setting [10]) and -29% in assay [1] (setting [11]). Moreover, the Potency entry in [2], in assay [3], in [4], in [5], in assay [8] and in [6] was “inactive” throughout.
With `O=C1CN(/N=C/c2ccc([N+](=O)[O-])o2)C(=O)N1`, in [1] (at 57.5 µM (top of the series)), the activity change, negative = inhibition is 8.89% (inactive). For the same compound, the max response stood at 3.43% in assay [1] (setting [10]) and 14.3% in assay [1] (setting [11]).
For `O=C(OCc1ccccc1)c1ccccc1`, in that order: 9.34% (inactive), -2.84% and 6.88%.
Turning to `O=C1NC(O)=NC1(c1ccccc1)c1ccccc1`, the result in assay [9] was inactive. In assay [1] (at 57.5 µM (top of the series)), the activity change, negative = inhibition is 1.6% (inactive). Besides, the max response in assay [1] (setting [10]) was -13.9%; in assay [1] (setting [11]) it was -13.3%. The Potency result in assay [2], in [3], in assay [7], in assay [4], in assay [5] and in assay [8] was “inactive” each time. The Potency result in assay [6] is “inactive”.
In the case of `NCCCS(=O)(=O)O`, the result in [9] was inactive. Moreover, in assay [1] (at 57.5 µM (top of the series)), the activity change, negative = inhibition was 4.47% (inactive). Also, the max response in assay [1] (setting [10]) came out at 17.3%; in [1] (setting [11]) it was 22.8%. The Potency entry in [2], in [3] and in assay [7] was “inactive” in each case.
Turning to `Cc1c(N)c(=O)n(-c2ccccc2)n1C`, the activity change, negative = inhibition in [1] (at 25.7 µM (top of the series)) was -0.255% (inactive); in assay [1] (at 57.5 µM (top of the series)), 3.79% (inactive). Moreover, the max response in assay [1] (setting [10]) was 3.27% and 4.31%; in assay [1] (setting [11]), 6.06% and 9.92%.
Turning to `COc1cc(OC)c(/C=C2/C(=O)Nc3ccccc32)c(OC)c1`, in assay [9], the compound was classed as inactive. The activity change, negative = inhibition in [1] (at 57.5 µM (top of the series)) was -1.27% (inactive). Also, the max response came to 30.4% in [1] (setting [10]) and 28.6% in assay [1] (setting [11]). Further, the Potency entry in [2], in assay [3] and in [6] was “inactive” each time.
